Our source for the Potency, outcome and max response values is PubChem BioAssay (NCATS).

The structures appear in SMILES notation. A number with no mark means an inactive call. Inconclusive results are not listed. Calls of active or inactive are those of the source. Calls come from the whole dose curve; as a rule, active = well fitted curve in the direction sought with a large enough effect; inconclusive = small, poorly fitted or top-dose-only effect, or another doubt; inactive = no such curve, though single readings can be large; an effect the other way counts as inactive or inconclusive.

The target in assay [1] is Calcium and integrin-binding protein 1 (Homo sapiens) (UniProt Q99828). As to the kind of experiment: Primary qHTS for Identification of Calcium Integrin Binding Protein 1 (CIB1) Competitor (AID 1508620).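 Note: GST tagged CIB1 binding a fluorescein labelled alphaIIb integrin peptide tracer; top concentration of the series differs between compounds; % is set by controls: 0 for no effect and ±100 for the full control effect.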 An outline of the steps:
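Fluorescence polarization competition: CIB1-GST (1 uM final) preincubated with compound 15 min at room temperature, then FITC-labeled alphaIIb peptide (100 nM final) added for another 15 min. Polarization read at Ex 480/Em 540.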

The nature of assay [2]: Primary qHTS for inhibitors of nuclear receptor binding SET domain protein 2 (NSD2) in an isogenic RCH-ACV NSD2 p.E1099K mutant (9B) (AID 1645876). Note: nearly all actives have a fitted effect of over 70% in size. Note: potency is the fitted concentration of half-maximal effect.
The target in assay [3] is Glutathione peroxidase 1 (Homo sapiens) (UniProt P07203). As to the kind of experiment: Primary qHTS Assay for Inhibitors of Recombinant Selenoprotein Glutathione Peroxidase 1 (GPX1) (AID 1845191). Note: nearly all actives have a fitted effect of over 65% in size. The procedure, abridged: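 Recombinant GPX1 (10 nM final) was preincubated with compound for 30 min at room temperature, then reacted with 1 mM GSH, 0.5 mM CHP, 0.5 mM NADPH and 100 nM glutathione reductase; NADPH fluorescence (340/450 nm) was read at 0 and 15 min.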

Assay [4] has as its target Phospholipid hydroperoxide glutathione peroxidase GPX4 (Homo sapiens) (UniProt P36969). As to the kind of experiment: Primary qHTS Assay for Inhibitors of Recombinant Selenoprotein Glutathione Peroxidase 4 (GPX4) (AID 1845192). Note: % is set by controls: 0 for no effect and ±100 for the full control effect; nearly all actives have a fitted effect of over 65% in size. The procedure, abridged: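 GR-coupled readout: 100 nM GR, 1 mM GSH, 0.5 mM NADPH; NADPH fluorescence (ex 340/em 450 nm) read at t=0 and after 15 min RT. GPX4 200 nM, preincubated 30 min with compound; substrate 0.5 mM CHP.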

The target of assay [5] is Luciferin 4-monooxygenase (Photinus pyralis) (UniProt P08659). As to the kind of experiment: Primary firefly luciferase (FLuc) qHTS assay for identification of artifact compounds. (AID 1845220). Note: nearly all actives have a fitted effect of over 60% in size. The settings on record: outcome: dose series up to 54.1 µM unless noted. An outline of the steps:
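qHTS, 15 min compound preincubation with substrate (10 uM luciferin, 10 uM ATP) at RT, then 10 nM FLuc; 5 min; luminescence; % inhibition vs no-enzyme/DMSO controls, 4-parameter Hill fit.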

A short description of assay [6]: Primary fluorescence-based thiol-reactive (MSTI) qHTS assay for identification of artifact compounds. (AID 1845221). Note: nearly all actives have a fitted effect of over 65% in size. Note: potency is the fitted concentration of half-maximal effect. The procedure, abridged:
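Probe: MSTI 4 uM, PBS pH 7.4, 2% DMSO. Incubation 1 h, RT, light-protected. Readout fluorescence 525/598 nm.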

Assay [7] deals with Nanoluciferase (engineered Oplophorus gracilirostris luciferase). As to the kind of experiment: Primary Nanoluciferase (NLuc) qHTS assay for identification of artifact compounds. (AID 1845222).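 Note: 0% = DMSO and -100% = no enzyme.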 The procedure, abridged:
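Luminescence read-out of secreted NLuc in S16 cell conditioned medium (1:55); compounds tested with 15 min RT preincubation, then Nano-Glo substrate 1:100, 5 min. % inhibition vs no-enzyme and DMSO controls, 4-parameter Hill fit.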

The subject of another assay is CRL-7250. As to the kind of experiment: Cytotoxic Profiling of Annotated Libraries Using Quantitative High-Throughput Screening (AID 1296008). For max response: % is set by controls: 0 for no effect and ±100 for the full control effect. Note: nearly all actives have a fitted effect of over 60% in size. Note: potency is the fitted concentration of half-maximal effect. The settings on record: Five cell lines viability, CellTiter-Glo ATP luminescence, 48-72 h; max response: active compounds read low. An outline of the steps: (§1)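 Compounds were pin-transferred onto cells and incubated 48 or 72 hr at 37 degree Celsius, 95% humidity. CellTiter-Glo was added, plates sat 10 min at room temperature, then ATP-coupled luminescence was imaged as the viability read-out.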

The subject of another assay is HEK293. Described as above. The settings on record: Five cell lines viability, CellTiter-Glo ATP luminescence, 48-72 h; max response: active compounds read low. An outline of the steps: as §1
For a further assay, the system named is HaCat. Described as above. The settings on record: Five cell lines viability, CellTiter-Glo ATP luminescence, 48-72 h; max response: active compounds read low. The procedure, abridged: as §1
The next assay concerns NIH3T3. Described as above. The settings on record: Five cell lines viability, CellTiter-Glo ATP luminescence, 48-72 h; max response: active compounds read low. The procedure, abridged:
as §1

For the next assay, the system named is C33A. As to the kind of experiment: Primary qHTS to identify gynecologic anti-cancer compounds using libraries of approved drugs and bioactive compounds (AID 1345084). Note: nearly all actives have a fitted effect of over 55% in size. Note: potency is the fitted concentration of half-maximal effect. The settings on record: Gynecologic cancer cell panel viability, ATPlite luminescence, 48 h; series mostly up to 57.5 µM. An outline of the steps: (§2)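 Cell viability after 48 h drug treatment, ATPlite luminescence readout; five doses.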

A further assay deals with CASKI. The description is as above. The settings on record: Gynecologic cancer cell panel viability, ATPlite luminescence, 48 h; series mostly up to 57.5 µM. An outline of the steps:
as §2

For another assay, the system named is Es-2. The description is as above. To be noted: Gynecologic cancer cell panel viability, ATPlite luminescence, 48 h; series mostly up to 57.5 µM. The procedure, abridged: as §2
The next assay has as its system Hek293T. The description is as above. To be noted: Gynecologic cancer cell panel viability, ATPlite luminescence, 48 h, control line for the selectivity index; series mostly up to 57.5 µM. An outline of the steps:
as §2

Another assay relates to OV90. The assay is described as above. To be noted: Gynecologic cancer cell panel viability, ATPlite luminescence, 48 h; series mostly up to 57.5 µM. An outline of the steps: as §2
A further assay has as its system PA-1. The description is as above. The settings on record: Gynecologic cancer cell panel viability, ATPlite luminescence, 48 h; series mostly up to 57.5 µM. The procedure, abridged: as §2
The test system of the next assay is Tov-21-G. The assay is described as above. To be noted: Gynecologic cancer cell panel viability, ATPlite luminescence, 48 h; series mostly up to 57.5 µM. The procedure, abridged: as §2
The subject of a further assay is Tov112D. The assay is described as above. To be noted: Gynecologic cancer cell panel viability, ATPlite luminescence, 48 h; series mostly up to 57.5 µM. An outline of the steps:
as §2

For assay [8], the system named is Zika virus NS2B-NS3 protease (linked construct). As to the kind of experiment: Primary screen NINDS Rhodamine qHTS for Zika virus inhibitors (AID 1347160). Note: % is set by controls: 0 for no effect and ±100 for the full control effect; nearly all actives have a fitted effect of over 55% in size. An outline of the steps: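 Percent inhibition, normalized to uninhibited and enzyme-free controls, is fitted to a 4-parameter Hill equation. Fluorescence change comes from a 15-min cleavage of 1.5 microM bis-peptide Rhodamine110 substrate by 25 nM linked NS2B-NS3 at room temperature.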

Sequence of Calcium and integrin-binding protein 1 (Homo sapiens) (Q99828 whole entry, looked up): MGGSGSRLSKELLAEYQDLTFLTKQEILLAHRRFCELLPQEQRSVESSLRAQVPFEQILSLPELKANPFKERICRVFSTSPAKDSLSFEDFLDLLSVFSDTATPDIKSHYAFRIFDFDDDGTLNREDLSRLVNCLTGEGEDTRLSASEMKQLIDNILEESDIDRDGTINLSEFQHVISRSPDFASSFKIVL
Sequence of Phospholipid hydroperoxide glutathione peroxidase GPX4 (Homo sapiens) (P36969 whole entry, looked up): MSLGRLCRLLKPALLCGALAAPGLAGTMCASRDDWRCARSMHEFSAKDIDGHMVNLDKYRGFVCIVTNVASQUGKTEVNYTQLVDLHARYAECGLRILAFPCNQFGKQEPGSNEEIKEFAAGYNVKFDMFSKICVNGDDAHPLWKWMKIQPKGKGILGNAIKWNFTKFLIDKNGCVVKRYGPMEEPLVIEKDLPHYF
Sequence of Glutathione peroxidase 1 (Homo sapiens) (P07203 whole entry, looked up): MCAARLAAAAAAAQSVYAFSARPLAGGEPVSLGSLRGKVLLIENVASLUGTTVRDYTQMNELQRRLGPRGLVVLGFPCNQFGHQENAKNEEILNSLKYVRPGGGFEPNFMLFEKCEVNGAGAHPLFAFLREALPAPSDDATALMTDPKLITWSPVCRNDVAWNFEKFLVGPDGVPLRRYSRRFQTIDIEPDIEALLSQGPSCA

On to `COC1CC(O[C@H]2CC[C@]3(C)C4CC[C@]5(C)[C@@H](C6=CC(=O)OC6)[C@@H](OC(C)=O)C[C@]5(O)C4CC[C@@H]3C2)OC(C)C1O[C@@H]1O[C@H](CO)[C@@H](O)[C@H](O)[C@H]1O` (stereo partly specified), for which the Potency entry in [1], in [3], in assay [4] and in [7] was “inactive” throughout. Further, the Potency is 383 nM (active) in assay [2]; 6300 nM (active) in assay [6]; 385 nM (active) in the assay on CRL-7250; 485 nM (active) with HEK293; 1720 nM (active) with HaCat; 631 nM (active) in the assay with C33A. Also, the Potency with CASKI was 3160 nM (active); with Es-2, 794 nM (active); with Hek293T it was 1410 nM (active); in the assay with OV90, 3160 nM (active); with PA-1, 1120 nM (active); with Tov-21-G it was 562 nM (active). Moreover, the Potency with Tov112D is 355 nM (active). Also, in [5], the call was inactive. In the assay with NIH3T3, the max response was 4.46%.

As for `CC1CCCC(=O)CCC/C=C/c2cc(O)cc(O)c2C(=O)O1` (stereo unspecified), the Potency entry (in assay [8]; in assay [1]; in assay [2]; in assay [4]; in [7]; in the assay on C33A) was “inactive” each time. Also, the Potency entry in the assay on CASKI, in the assay with Es-2, with Hek293T, in the assay on OV90, in the assay on Tov-21-G and with Tov112D was “inactive” in each case. For the same compound, the compound was classed as inactive in assay [5]. In addition, in assay [6], the Potency was 14700 nM (active). Also, the max response with CRL-7250 was 3.12%; in the assay on HEK293 it was -3.13%; with HaCat, 2.86%; with NIH3T3 it was -2.03%.

As for `CC(=O)OC[C@]12C[C@H](OC(=O)CC(C)C)C(C)=C[C@H]1O[C@@H]1[C@H](O)[C@@H](OC(C)=O)[C@@]2(C)[C@@]12CO2`, the Potency entry in assay [8], in assay [1], in assay [3], in [4], in assay [6] and in assay [7] was “inactive” throughout. In addition, the Potency in assay [2] is 22.4 nM (active); with CRL-7250, 89.3 nM (active); in the assay on HEK293 it was 22.4 nM (active); in the assay with HaCat, 224 nM (active); with NIH3T3, 50.2 nM (active); with CASKI, 199 nM (active). The Potency with Es-2 was 100 nM (active); in the assay on Hek293T, 112 nM (active); with OV90, 2510 nM (active); with Tov-21-G, 224 nM (active); with Tov112D, 224 nM (active). The outcome in assay [5] is “inactive [at 25.7 µM]”.

With `O=C(CC1NCCC[C@H]1O)Cn1cnc2cc(Br)c(Cl)cc2c1=O` (stereo partly specified), the Potency entry in assay [3] and in [4] was “inactive” each time. In addition, the max response in the assay on CRL-7250 was -5.15%; with HEK293 it was -10.4%; in the assay on HaCat, -11.7%; in the assay with NIH3T3, -4.52%.

In the case of `C[C@H]1O[C@@H](O[C@H]2CC[C@]3(CO)C4CC[C@]5(C)[C@@H](C6=CC(=O)OC6)CC[C@]5(O)[C@@H]4CC[C@H]3C2)[C@H](O)[C@H](O)[C@@H]1O[C@@H]1O[C@H](CO)[C@@H](O)[C@H](O)[C@H]1O` (stereo partly specified), the Potency result in [1], in [3], in assay [4] and in assay [7] was “inactive” throughout. Besides, the Potency in [2] was 608 nM (active); in assay [6] it was 3160 nM (active); with CRL-7250, 1220 nM (active); with HEK293, 1530 nM (active); with HaCat it was 5440 nM (active); with C33A, 1120 nM (active). In addition, the Potency in the assay with CASKI was 6310 nM (active); in the assay on Es-2, 3550 nM (active); in the assay with Hek293T, 3160 nM (active); in the assay with PA-1, 3160 nM (active); in the assay with Tov-21-G, 2820 nM (active); in the assay with Tov112D, 1120 nM (active). For the same compound, in [5], the call was inactive. Moreover, in the assay on NIH3T3, the max response is -2.67%.

Take `CC[C@H]1C[C@@H]2CC[C@@H](O2)[C@@H](C)C(=O)O[C@H](CC)C[C@H]2CC[C@H](O2)[C@H](C)C(=O)O[C@@H](C)C[C@@H]2CC[C@@H](O2)[C@@H](C)C(=O)O[C@H](CC)C[C@H]2CC[C@H](O2)[C@H](C)C(=O)O1`: the Potency result in assay [8], in [1], in [3], in assay [4] and in assay [7] was “inactive” each time. Also, the Potency is 10.8 nM (active) in [2]; 385 nM (active) in the assay with CRL-7250; 21.7 nM (active) with HEK293; 68.5 nM (active) in the assay with HaCat; 38.5 nM (active) with NIH3T3; 224 nM (active) in the assay with C33A. The Potency in the assay on CASKI was 447 nM (active); in the assay with Es-2, 501 nM (active); in the assay with Hek293T, 355 nM (active); in the assay with OV90, 89.1 nM (active); in the assay with PA-1, 178 nM (active). Also, in [5], the compound was called inactive.
